Source: PubChem BioAssay
Hits are enriched below; roughly 1.9% of the tested compounds scored in any of these assays.
PINK1 expr mod: A Quantitative High throughput Screen to Identify Chemical Modulators of PINK1 Expression; PINK1 immunofluorescence, high-content cytometry, 24 h; Potency, µM (top dose mostly 76.6 µM), actives largely listed as activators; actives 0.2% (n = 410,000); active = well fitted activation curve with a large enough effect; inconclusive = small, poorly fitted or top-dose-only effect; cell line not stated here; also: nearly all actives have a fitted effect of over 65% in size
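Compound titrations (5 concentrations, 24 h) on a stable cell line; DMSO and CCCP controls. Endpoint: fixed-cell PINK1 immunofluorescence with mitochondrial, cell and nuclear markers, scanned by microplate cytometer.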
ClpP mod: qHTS Assay for Activators of ClpP; ATP-dependent Clp protease proteolytic subunit (Bacillus subtilis (strain 168)), P80244; purified B. subtilis ClpP, FRET peptide cleavage, 20 min; Potency, µM (titrated, usually from 57.5 µM); actives 1.9% (n = 340,000); AID 651965, 2013; active = well fitted falling curve with a large enough effect; inconclusive = small, poorly fitted or top-dose-only effect; inactive = no such curve, though single readings can be large or run the other way; also: the source files actives as falling curves though it sought activators and does not explain the sign; nearly all actives have a fitted effect of over 65% in size
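ClpP 10 microg/mL final, pH 8 Tris/KCl buffer with BSA, glycerol, Tween-20; compound pinned in; FRET-FV substrate; RT 20 min; Ex320/Em430; ΔFRET vs ADEP 5.8 microM, DMSO, no enzyme.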
CXXC DNA block: qHTS Fluorescence Polarization Assay for Inhibitors of MLL CXXC domain - DNA interaction; Histone-lysine N-methyltransferase 2A (Homo sapiens), Q03164; MLL-CXXC / FITC-HOXA9 DNA fluorescence polarization; Potency, µM (highest dose often 115 µM), most hits filed as inhibitors; actives 0.037% (n = 290,000); AID 2662, 2010; active = well fitted inhibition curve with a large enough effect in the polarisation, with a control signal flat, not every such curve was filed as active; inconclusive = small, poorly fitted or top-dose-only effect, or effect the other way, or a change in a side signal; inactive = no such curve, though single readings can be large or run the other way; the % refers to the polarisation
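Steps: dispense CXXC domain solution (7 uM) → pin compounds or unlabeled HOX-A9 DNA control → 5 min ambient → add FLSN-HOX-A9 solution (50 nM) → spin → 30 min ambient → fluorescence polarization. Tris pH 7.5/NaCl/DTT/BSA buffer.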
Epigenetic reg: Quantitative High-Throughput Screen for Regulators of Epigenetic Control; murine LDR cells, GFP reporter derepression, 30 h; Potency, µM (doses to about 53.9 µM), usual class: activators; actives 0.2% (n = 280,000); active = well fitted activation curve with a large enough effect; inconclusive = small, poorly fitted or top-dose-only effect; also: nearly all actives have a fitted effect of over 60% in size
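GFP-positive cell count by laser-scanning cytometry (objects 20–120 um) after 30 h, 37 C compound exposure of murine LDR cells; reporter is CMV-GFP integrated at a silenced locus, inducible by HDAC or DNMT inhibitors.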
Menin-MLL TR inh: qHTS Assay for Inhibitors Targeting the Menin-MLL Interaction in MLL Related Leukemias: Competition With Texas Red Labeled MLL-derived Mutant Peptide; AID 1768, 2009; Menin + Texas Red MLL mutant peptide, fluorescence polarization; actives 0.23% (n = 270,000); Potency, µM (doses to about 61.6 µM), usual class: inhibitors; O00255; active = well fitted inhibition curve with a large enough effect in the polarisation, with a control signal flat, not every such curve was filed as active; inconclusive = small, poorly fitted or top-dose-only effect, or effect the other way, or a change in a side signal; inactive = no such curve, though single readings can be large or run the other way; the % refers to the polarisation
Menin-MLL FL inh: qHTS Assay for Inhibitors Targeting the Menin-MLL Interaction in MLL Related Leukemias: Competition With Fluorescein Labeled MLL-derived Peptide | 290,000 tested, under 10 active | Fluorescence polarization, fluorescein-MLL peptide displacement from menin | FP activity change, % at 61.4 µM; active = well fitted curve in the direction sought with a large enough effect in the polarisation, not every such curve was filed as active; inconclusive = small, poorly fitted or top-dose-only effect, or effect the other way, or a change in a side signal; inactive = no such curve, though single readings can be large or run the other way; the % refers to the polarisation
Numbers stand for hits.

Screening CCN(CC)CCn1c(-c2ccccc2)csc1=Nc1ccccc1 returned PINK1 expr mod 28.2µM, ClpP mod inactive and Epigenetic reg inactive.
`O=C([C@@H]1C[C@@H](Sc2nc3ccccc3[nH]2)CN1Cc1ccc(C(F)(F)F)cc1)N1CCN(c2ccccc2F)CC1` gave PINK1 expr mod inactive.
For NC(=O)Cn1cc(C(=O)c2cccs2)c2ccccc21 the results were PINK1 expr mod inactive, ClpP mod 20µM, CXXC DNA block inactive, Epigenetic reg inactive, Menin-MLL TR inh inactive and Menin-MLL FL inh inactive.
Screening Cc1ccc2occ(CC(=O)Nc3c(C(=O)Nc4ccc(Cl)cc4)oc4ccccc34)c2c1 returned PINK1 expr mod inactive, ClpP mod 18µM and Epigenetic reg inactive.
For Cc1ccc(-c2noc(CCC(=O)NCCN3CCN(Cc4ccccc4)CC3)n2)cc1 the results were PINK1 expr mod inactive, ClpP mod 28µM, CXXC DNA block inactive, Epigenetic reg inactive, Menin-MLL TR inh inactive and Menin-MLL FL inh inactive.
CC1CC(C)CN(C(=O)COC(=O)c2cc3ccccc3oc2=O)C1 (stereo unspecified) was read as PINK1 expr mod inactive and ClpP mod 35µM.
For CC(c1nc2ccccc2[nH]1)n1c(=O)c(-c2cccnc2)nc2ccccc21 (stereo unspecified) the results were ClpP mod inactive.
`O=c1[nH]c(/C=C/c2ccccc2OC(F)F)nc2c1cnn2-c1ccccc1` gave PINK1 expr mod inactive, ClpP mod 11.2µM, CXXC DNA block inactive, Epigenetic reg inactive, Menin-MLL TR inh inactive and Menin-MLL FL inh inactive.
`COc1cc2c(NC3CCN(C)CC3)nc(N3CCCN(C)CC3)nc2cc1OCCCN1CCCC1` gave PINK1 expr mod inactive and ClpP mod inactive.
O=C(Nc1cc(OC(=O)C(F)(F)F)c2nonc2c1OC(=O)C(F)(F)F)C(F)(F)F was read as PINK1 expr mod inactive and ClpP mod inactive.
CC(O)(COc1ccccc1)c1ccc2c(c1)CN(Cc1cccc3ncccc13)CCO2 (stereo unspecified) was read as PINK1 expr mod inactive.
`Nc1nc(COc2ccccc2C=O)nc(Nc2ccccc2)n1` gave PINK1 expr mod inactive, ClpP mod 25.1µM, CXXC DNA block inactive, Epigenetic reg inactive and Menin-MLL FL inh inactive.
Screening CCCCCCN1C[C@@H](n2cc(-c3ccc(F)cc3)nn2)[C@H](O)C[C@@H]1c1ccccc1 returned PINK1 expr mod inconclusive and ClpP mod inactive.
For COc1ccc2c(c1)-c1nc(-n3ncc(C(=O)NCc4cccc(C)n4)c3C3CC3)ncc1CC2 the results were PINK1 expr mod inactive.
Screening CCCCn1c(=NC(=O)c2ccco2)c(C(=O)OCC)cc2c(=O)n3ccccc3nc21 returned PINK1 expr mod inactive, ClpP mod inactive, CXXC DNA block inactive, Epigenetic reg inactive, Menin-MLL TR inh inactive and Menin-MLL FL inh inactive.
For COc1ccc2oc(=O)c(-c3nnc(N)s3)cc2c1 the results were PINK1 expr mod inactive, CXXC DNA block inactive, Epigenetic reg inactive, Menin-MLL TR inh inactive and Menin-MLL FL inh inactive.
For CCNC(=O)c1cc(NC(=O)COC)cc2nc(-c3ccncc3)n(C)c12 the results were PINK1 expr mod inactive.
`CCOc1ccccc1NC(=O)Nc1ccc2nc(N3CCN(C)CC3)cc(C)c2c1` gave PINK1 expr mod inactive, ClpP mod 11µM and Epigenetic reg inactive.
`O=S(=O)(c1ccc(Cl)c(NC(=S)Nc2cccc(O)c2)c1)N1CCOCC1` gave PINK1 expr mod inactive, ClpP mod inactive, CXXC DNA block inactive, Epigenetic reg inactive, Menin-MLL TR inh inactive and Menin-MLL FL inh inactive.
Screening CNC(=O)c1c(NC(=O)c2nc(SCc3ccc(C)cc3)ncc2Cl)sc2c1CCCC2 returned PINK1 expr mod inactive, ClpP mod inactive and Epigenetic reg 22.4µM.
COc1cc(/C=C/C(=O)CC(=O)/C=C/c2ccc(O)c(OC)c2)ccc1O was read as PINK1 expr mod inconclusive, ClpP mod inactive, CXXC DNA block inconclusive, Epigenetic reg inconclusive, Menin-MLL TR inh inactive and Menin-MLL FL inh inconclusive.
`CCOCCCNc1ncnc2c1[nH]c1ccccc12` gave PINK1 expr mod inactive, ClpP mod 16µM, CXXC DNA block inactive, Epigenetic reg inactive, Menin-MLL TR inh inactive and Menin-MLL FL inh inactive.
`Nc1c(Cl)cc(Cl)cc1C(=O)OCC(=O)N1CCCC1` gave PINK1 expr mod inactive, ClpP mod 22µM, CXXC DNA block inactive, Epigenetic reg inactive, Menin-MLL TR inh inactive and Menin-MLL FL inh inactive.
Screening COc1ccc(OC)c(N=c2oc3cc(O)ccc3cc2C(N)=O)c1 returned PINK1 expr mod inactive, ClpP mod 28µM, CXXC DNA block inactive, Epigenetic reg inactive, Menin-MLL TR inh inactive and Menin-MLL FL inh inactive.
For CSc1ccc(-c2nc3ccc(C)cn3c2Nc2ccccc2C)cc1 the results were PINK1 expr mod inactive, ClpP mod 3.55µM and Epigenetic reg inactive.
`CCN1CCN(C(=O)c2cnn(-c3ncc4c(n3)-c3ccccc3CCC4)c2COC)CC1` gave PINK1 expr mod inactive.
For C=CC[C@@H](CC(=O)OC(C)(C)C)C(=O)OC[C@H]1CCCN1C(=O)[C@@H](CC=C)CC(=O)NCCO the results were PINK1 expr mod inactive and ClpP mod inactive.
O=C(Nc1ccc(OC(F)F)cc1)c1nc(SCc2ccccc2F)ncc1Cl was read as PINK1 expr mod inactive and ClpP mod inactive.
`CCN(C(=S)Nc1cc(S(=O)(=O)N2CCOCC2)ccc1Cl)c1cccc2ccccc12` gave PINK1 expr mod inactive, ClpP mod 11µM, CXXC DNA block inactive, Epigenetic reg inactive, Menin-MLL TR inh inconclusive and Menin-MLL FL inh inactive.
For CCOc1ccc2[nH]c(=O)c(C(c3nnnn3C3CCCCC3)N3CCN(CC)CC3)cc2c1 (stereo unspecified) the results were PINK1 expr mod inactive, ClpP mod 25.1µM, CXXC DNA block inactive, Epigenetic reg inactive, Menin-MLL TR inh inactive and Menin-MLL FL inh inactive.
